Assay results from PubChem BioAssay AID1159580 (chemical genetic matrix, 2015).
Where “and” joins values, the source holds several entries; their conditions need not be identical. Identical values can stand only once. Screen size: about 5,500 compounds; about 2,000 (36%) were called active. Inconclusive results (about 18%) are left out. No stated cut-off is given here; in the data, active means normalized growth mostly below about 0.91 (no sharp cut-off); inconclusive means no clear call, values can overlap the other calls; inactive means mostly above about 0.92. Some of the results follow.

Experiment: chemical genetic growth profiling, strain panel (AID 1159580);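 further: tested at 20 µM; growth read once vehicle control cultures reached saturation at 30 °C; 1 = growth at the plate median or of vehicle wells; lower values mean less growth of the strain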
Conditions: S. cerevisiae deletion strains, growth OD

Measured: normalized growth

CC(=O)CC1CCCCN1 (configuration not stated)
inactive: locus YAL013W, strain DEP1, active compounds read low 1.01 | locus YAL021C, strain ccr4, active compounds read low 1.02 | locus YAL026C, strain drs2, active compounds read low 1.01 | locus YAL030W, strain snc1, active compounds read low 1.02 | locus YBL061C, strain skt5, active compounds read low 1.02 | locus YBR009C, strain hhf1, active compounds read low 1.02 | locus YBR021W, strain FUR4, active compounds read low 0.985 | locus YBR023C, strain chs3, active compounds read low 1.03 | locus YBR171W, strain sec66, active compounds read low 1.02 | locus YBR229C, strain ROT2, active compounds read low 1.02 | locus YBR231C, strain swc5, active compounds read low 1.01 | locus YBR279W, strain paf1, active compounds read low 1.03 | locus YCL011C, strain gbp2, active compounds read low 1.02 | locus YCL016C, strain dcc1, active compounds read low 1.03 | locus YCL029C, strain bik1, active compounds read low 0.99 | locus YCL061C, strain MRC1, active compounds read low 1.01 | locus YCL069W, strain vba3, active compounds read low 1 | locus YCR088W, strain abp1, active compounds read low 1.02 | locus YDL005C, strain med2, active compounds read low 1.02 | locus YDL035C, strain GPR1, active compounds read low 1.02 | locus YDL040C, strain nat1, active compounds read low 1.02 | locus YDL074C, strain BRE1, active compounds read low 1.03 | locus YDL101C, strain DUN1, active compounds read low 1.02 | locus YDL134C, strain PPH21, active compounds read low 1.01 | locus YDL185W, strain tfp1, active compounds read low 1 | locus YDL192W, strain arf1, active compounds read low 0.992 | locus YDR001C, strain nth1, active compounds read low 1.01 | locus YDR069C, strain doa4, active compounds read low 1.01 | locus YDR101C, strain arx1, active compounds read low 0.982 | locus YDR137W, strain rgp1, active compounds read low 1.04 | locus YDR150W, strain NUM1, active compounds read low 1.02 | locus YDR159W, strain sac3, active compounds read low 1.01 | locus YDR162C, strain NBP2, active compounds read low 1.03 | locus YDR195W, strain ref2 0.982 | locus YDR297W, strain sur2, active compounds read low 1.01 | locus YDR318W, strain mcm21, active compounds read low 0.993 | locus YDR334W, strain swr1, active compounds read low 1 | locus YDR335W, strain msn5, active compounds read low 1.01 | locus YDR388W, active compounds read low 0.992 | locus YDR392W, strain spt3, active compounds read low 0.981 | locus YDR502C, strain sam2, active compounds read low 1 | locus YEL003W, strain gim4, active compounds read low 1.01 | locus YEL037C, strain rad23, active compounds read low 1.02 | locus YEL061C, strain CIN8 (second series), active compounds read low 1.02 | locus YEL061C, strain CIN8, active compounds read low 1.02 | locus YER015W, strain faa2, active compounds read low 1.02 | locus YER016W, strain bim1, active compounds read low 1.02 | locus YER110C, active compounds read low 0.988 | locus YER111C, strain swi4, active compounds read low 1.02 | locus YER155C, strain BEM2 (second series), active compounds read low 1.01 | locus YER155C, strain BEM2, active compounds read low 1.01 | locus YER167W, strain BCK2, active compounds read low 1.01 | locus YFR010W, strain ubp6, active compounds read low 1.01 | locus YGL078C, strain dbp3, active compounds read low 0.991 | locus YGL086W, strain mad1, active compounds read low 0.991 | locus YGL167C, strain pmr1, active compounds read low 1.02 | locus YGL173C, strain kem1, active compounds read low 1.01 | locus YGL227W, strain vid30, active compounds read low 1.02 | locus YGL240W, strain doc1, active compounds read low 1.01 | locus YGL248W, strain PDE1, active compounds read low 1.02 | locus YGL253W, strain hxk2, active compounds read low 1.02 | locus YGR078C, strain PAC10, active compounds read low 1.02 | locus YGR135W, strain pre9, active compounds read low 1 | locus YGR229C, strain SMI1, active compounds read low 1.03 | locus YGR252W, strain gcn5, active compounds read low 0.915 | locus YHR013C, strain ard1, active compounds read low 1.02 | locus YHR027C, strain rpn1, active compounds read low 1.01 | locus YHR030C, strain SLT2, active compounds read low 1.01 and 0.991 | locus YHR079C, strain IRE1 (second series), active compounds read low 0.994 | locus YHR079C, strain IRE1, active compounds read low 1 | locus YHR094C, strain hxt1, active compounds read low 0.991 | locus YHR129C, strain ARP1, active compounds read low 0.974 | locus YHR142W, strain chs7, active compounds read low 1.02 | locus YHR200W, strain rpn10, active compounds read low 0.982 | locus YIL066C, strain RNR3, active compounds read low 1.02 | locus YIL073C, strain SPO22, active compounds read low 1.01 | locus YIL125W, strain kgd1, active compounds read low 0.99 | locus YIR030C, strain dcg1, active compounds read low 0.993 | locus YJL092W, strain hpr5, active compounds read low 1.01 | locus YJL095W, strain BCK1 (second series), active compounds read low 1.02 | locus YJL095W, strain BCK1, active compounds read low 1.01 and 0.998 | locus YJL115W, strain asf1, active compounds read low 1.02 | locus YJL129C, strain trk1, active compounds read low 1.04 | locus YJL134W, strain LCB3, active compounds read low 1.01 | locus YJL154C, strain vps35, active compounds read low 1.02 | locus YJL164C, strain tpk1, active compounds read low 1.03 | locus YJL166W, strain qcr8, active compounds read low 1.03 | locus YJL168C, strain set2, active compounds read low 0.991 | locus YJL187C, strain SWE1 (second series), active compounds read low 1.02 | locus YJL187C, strain SWE1, active compounds read low 1.01 | locus YJR043C, strain POL32, active compounds read low 0.992 | locus YJR066W, strain TOR1, active compounds read low 0.975
